Experimental data reported in PubChem BioAssay AID1508625 (Wald Lab, School of Medicine, Case Western Reserve …, 2021).

Assay: small molecules boosting NK-mediated OVCAR3 lysis – imaging, primary NK cells, calcein-AM imaging, primary screen (AID 1508625);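 also: compound given to NK cells 16 h before adding targets at 1.5 to 1 ratio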;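 as to z-score: more negative robust z means stronger NK killing of tumor cells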
Settings: OVCAR3 lysis by primary NK cells, at 5 µM; z-score: measured here: robust Z-score, single-point normalisation

SMILES	corrected activity, negative = more killing [%]	z-score
CCOc1ccccc1C=Nc1ccc(Cl)cc1Cl	-4.37	-1.86
CC(=O)c1ccc(NC(=O)c2ccc(N)cc2)cc1	-8.59	-1.81
CCOC(=O)c1conc1-c1cccs1	-0.622	-0.198
Cc1ccc(C2C(C(=O)c3ccco3)=C(O)C(=O)N2c2nnc(C)s2)cc1 (centres undefined)	-5.27	-2.29
CCN(CC)S(=O)(=O)c1ccc(C(=O)Nc2nc(-c3ccccc3)c(C(C)=O)s2)cc1	-2.77	-0.984
COC(=O)c1ccc(CSc2nc3c(cnn3-c3ccc(C)cc3)c(=O)[nH]2)o1	-3.63	-0.89
CN(C)S(=O)(=O)c1ccc(C(O)=C2C(=O)C(=O)N(Cc3cccnc3)C2c2ccc(Cl)cc2)cc1 (centres undefined)	-2.24	-0.973
CCOC(=O)c1ccc2c(c1)[C@@H]1C=CC[C@@H]1[C@H](c1ccccc1Br)N2	3.06	0.914
Cc1ccc(C(=O)Oc2cccc(C(=S)N3CCOCC3)c2)cc1	1.48	0.458
CCc1ccc(N2C(=O)CSC2c2ccc(Br)cc2)cc1 (centres undefined)	-3.8	-1.62
O=C(Nc1nc2ccccc2s1)C(=O)Nc1nc2ccccc2s1	0.998	0.309
c1ccc(OCCCc2nc(-c3ccccn3)no2)cc1	-2.46	-1.37
COc1ccccc1CNC(=O)c1sc2ncnc(N3CCOCC3)c2c1C	-0.847	-0.308
CCOc1ccccc1NC(=O)CC1Sc2ccc(C(F)(F)F)cc2NC1=O (centres undefined)	-3.99	-2.14
Cc1ccc(Cl)cc1-n1c(CCC(=O)O)ccc1-c1ccccc1	1.25	0.373
COC(=O)c1ccc(COC(=O)c2ccccc2Cl)cc1	-2.71	-1.51
Cc1cc(C)cc(-n2cnc3cc(C(=O)NC4CCCCCC4)ccc32)c1	-4.5	-1.21
O=C(O)C1C2C=CC(O2)C1C(=O)Nc1ccccc1C(F)(F)F (centres undefined)	-3.8	-1.56
O=C(c1cccc(NS(=O)(=O)Cc2ccccc2)c1)N1CCOCC1	-1.7	-0.945
CCOC(=O)Cc1ccc(N(Cc2ccccc2)S(=O)(=O)c2cc(C)ccc2C)cc1	-11.3	-3.06
O=C(NC1CCCC1)c1c[nH]c2ccc(S(=O)(=O)Nc3cccc(C(F)(F)F)c3)cc2c1=O	-7.02	-1.72
COc1ccc(CNC(=O)Cn2c(=S)[nH]c3ccccc3c2=O)cc1	-4.59	-1.22
Cc1ccccc1OCC(=O)N1N=C2CCCCC2C1(O)C(F)(F)F (centres undefined)	-5.48	-2.09
CCCCOc1ccc(C(=O)N2N=C(C)CC2(O)C(F)(F)F)cc1 (centres undefined)	-6.48	-2.66
CCOc1ccc(-n2c(=O)c3c(C)c(C)sc3n(CC(=O)N3CC(C)CC(C)C3)c2=O)cc1 (centres undefined)	-4.39	-1.25
O=[N+]([O-])c1ccc(N2CCCCC2)cc1NCCc1ccccc1	-2.78	-0.86
CCCCNC(=O)c1cc(Nc2ccc(CC)cc2)nc2ccccc12	-8.29	-2.03
